SMILES strings stand for the structures. Results filed as inconclusive are left out. Unmarked numbers belong to inactive results. Calls follow the shape of the dose curve; as a rule, active = well fitted curve in the direction sought with a large enough effect; inconclusive = small, poorly fitted or top-dose-only effect, or another doubt; inactive = no such curve, though single readings can be large or run the other way.

We go through 40 compounds from PubChem BioAssay AID1845224 (National Center for Advancing Translational Sciences (NCATS), 2023).

The test system of the experiment is NanoLuc luciferase (engineered Oplophorus gracilirostris luciferase). The experiment can be described thus: Confirmatory Nanoluciferase (NLuc) qHTS assay for identification of artifact compounds. Also: % of control where 0% means no effect. The note with it: secreted NLuc in S16 cell medium, luminescence, 5 min; series mostly up to 39 µM; activity change, negative = inhibition: at the top concentration. The text has this: PI: Alexander Tropsha Ph.D. UNC Eshelman School of Pharmacy University of North Carolina, Chapel Hill, North Carolina Hits from high-throughput screening (HTS) of chemical libraries are often false positives due to their interference with the assay detection technology. In response to this problem, we generated the largest publicly available library of chemical liabilities and developed a free webtool to predict HTS artifacts, both of which are described herein. More specifically, we generated, curated, and integrated HTS datasets for thiol reactivity, redox activity, and luciferase (firefly and nano) activity. Using these curated datasets, we developed and validated several Quantitative Structure-Interference Relationship (QSIR) models to predict nuisance behavior. […] These models were employed for virtual profiling of the National Center for Advancing Translational Science's (NCATS) in-house library, and 256 compounds for each assay were selected for the experimental validation of nuisance behavior. The BA for these external predictions ranged from 58 to 78% for compounds within the applicability domains of the models. […] The models developed in this study, along with aggregation models previously developed by our group (SCAM Detective) were implemented in "Liability Predictor," an online tool which may be used as part of chemical library design or for triaging HTS hits. Both the models and the curated datasets are publicly available at https://liability.mml.unc.edu/.
PROTOCOL TABLE SEQUENCE No. (e.g., 1, 2, 3, etc.); PARAMETER (e.g., Cells, Incubation, Reagent, etc.); VALUE; DESCRIPTION. 1; Reagent; 2 uL; Nanoluciferase media. 2; Compounds and control; 16 nL; Kalypsis pin tool (Wako USA) equipped with a 1536-well pin head. 3; Incubation; 15 min. 4; Reagent; 2 uL; Luciferase enzyme. 5; Incubation; 5 min. 6; Detection; Luminescence, ViewLux microplate reader. NOTES (numbers refer to Sequence numbers above) 1. Medium was collected from the culture flasks of NLuc-expressing S16 cells (80% confluent) prior to cell plating, filtered through a 0.22um filter, and frozen at -20C prior to use. Media was diluted (1:55) and 2 uL was dispensed into all wells of a 1536-well assay plate (solid-bottom white plate; Greiner Bio One, Monroe, NC). 2. A Wako Pin-tool (Wako Automation, Richmond, VA) was used to transfer 16 nL of compounds (consisting of 7-plates in qHTS format, final concentration range 18.3 nM to 114 uM) or control Cilnidipine (final concentration range 623 nM to 80 uM). 3. 15 min. incubation at room temperature protected from light. 4. 2 uL of NLuc substrate (1:100 in Nano-Glo luciferase buffer; Nano-Glo luminescence assay, Promega, Madison, WI) was dispensed for a final assay volume of 4 uL. 5. Plates were centrifuged (121xg, 15 seconds) and incubated for 5 minutes. 6. Samples were read for luminescence on a ViewLux CCD imager (PerkinElmer). Data were normalized to no-enzyme (0% activity) and no-inhibitor (DMSO; 100%) controls and the resulting percent inhibition data were fitted to a 4-parameter Hill equation using NCATS in-house software.
In the case of `Brc1ccc2nc(SCCOc3ccccc3)[nH]c2c1`, the “activity change, negative = inhibition” value is -4.85%.
Take `CC(=O)N1CCC(N(Cc2ccco2)C(=O)Nc2ccc(C)c(Cl)c2)CC1`: the “activity change, negative = inhibition” value was -15.5%.
Then `CCOc1ccccc1-n1nnc(-c2nc(-c3ccccc3)no2)c1N`, with -7.29%; and `O=C(Nc1sc2c(c1-c1nc3ccccc3s1)CCNC2)C(F)F`, with -7.36%.
The same measure for `Cc1ccc(NC(=O)Cn2c(=O)n(CCC(=O)NCCc3ccccc3)c(=O)c3ccccc32)cc1`: -10.7%.
In the case of `CC(=O)S[C@H]1CC2=CC(=O)CC[C@@]2(C)[C@H]2CC[C@@]3(C)[C@H](CC[C@]34CCC(=O)O4)[C@@H]12`, the “activity change, negative = inhibition” value was -2.1% [at 19.8 µM].
Then `CN1C(=O)Cc2cc(S(=O)(=O)NCc3ccccc3Cl)ccc21`, with -10.4%; and `COc1cc(O)c2c(c1)O[C@H](c1ccccc1)CC2=O`, with -5.83%.
With `CCOC(=O)c1c(S(=O)(=O)N2CCCC(C(=O)NCc3ccc(F)cc3)C2)c(C)n(CC)c1C` (stereo not given), the “activity change, negative = inhibition” value was -14.8%.
Then `CC(C)CCC[C@@H](C)[C@H]1CC[C@H]2[C@@H]3CC[C@@H]4C[C@H](O)CC[C@]4(C)[C@H]3CC[C@]12C`, with -5.09%.
The same measure for `O=S1(=O)N=C(Oc2ccc(-c3ccccc3)cc2)c2ccccc21`: -1.14%.
The same measure for `CCN(CC)CCNC(=O)c1nn(C)c2c1CS(=O)(=O)c1ccccc1-2`: 8.41%; for `COc1ccc(NC(=O)Cn2c(=O)n(CCc3ccccc3)c(=O)c3c4c(sc32)CCCC4)cc1`: -3.22%; for `C[C@@H]1O[C@@H](O[C@@H]2[C@@H](O)[C@H](OCCc3ccc(O)c(O)c3)O[C@H](CO[C@@H]3O[C@H](CO)[C@@H](O)[C@H](O)[C@H]3O)[C@H]2OC(=O)/C=C/c2ccc(O)c(O)c2)[C@H](O)[C@H](O)[C@H]1O`: 2.01%.
Consider `CCc1cccc(NC(=O)Cn2c(=O)n3nc(-c4cccc(F)c4)nc3c3ccccc32)c1`, for which the “activity change, negative = inhibition” value was -14.1%.
Turning to `Nc1cccc(-c2ccc(NC(=O)c3cccs3)cn2)c1`, the “activity change, negative = inhibition” value was -1.41%.
The same measure for `CCOc1ccc(OCC)c(NS(=O)(=O)c2c(C)[nH]c(=O)[nH]c2=O)c1`: -2.65%.
As for `CCCC(=O)Nc1cc2nn(-c3ccccc3)nc2cc1C`, the “activity change, negative = inhibition” value is -5.59%.
As for `C=C(C)[C@]12C[C@@H](C)[C@@]34OC(Cc5ccccc5)(O[C@@H]1[C@@H]3C=C(COC(=O)Cc1cc(OC)c(O)cc1I)C[C@]1(O)C(=O)C(C)=C[C@@H]41)O2`, the “activity change, negative = inhibition” value is -8.96%.
For the compound `Cc1cc(O)cc(O)c1C(=O)O`, the “activity change, negative = inhibition” value was 0.0466%.
Then `O=C(NCCC1=CCCCC1)c1ccc2c(c1)N(Cc1cccc(Cl)c1)C(=O)c1ccccc1S2=O` (stereo not given), with -2.54%.
As for `COC(=O)c1c(NC(=O)c2nc(SCc3cccc(C)c3)ncc2Cl)sc2c1CCCC2`, the “activity change, negative = inhibition” value was -4.52%.
For the compound `O=c1oc2ccc(F)cc2cc1-c1nc(-c2cccs2)no1`, the “activity change, negative = inhibition” value was -6.64%.
Regarding `COc1ccc(C(=O)Nc2ccc(-c3nc4ncccc4o3)cc2)cc1`, the “activity change, negative = inhibition” value was -15.3%.
The same measure for `O=C(Nc1ccc(-c2nc3ccccc3[nH]2)cc1)c1ccc(Cl)c(Cl)c1`: -3.73%; for `Cc1ccc(C(=O)Nc2nc(-c3ccccc3)ns2)cc1`: -7.23%.
The same measure for `N#Cc1cccc(-c2ccc(NC(=O)c3cccs3)cn2)c1`: -9.86%.
Then `CCOC(=O)N1CCN(S(=O)(=O)N2CCCC(C(=O)NCc3cccc(OC)c3)C2)CC1` (stereo not given), with -6.38%; and `CCOc1ccc(CCNC(=O)c2cnc3c(-c4ccccc4)c(C)nn3c2C)cc1OCC`, with -1.56%.
For `CCOc1ccccc1NC(=O)N1CCCn2nc(C)cc21`, the “activity change, negative = inhibition” value is 0%.
The same measure for `CCOC(=O)c1c(C)[nH]c(CCC(=O)NCCCN2CCN(c3ccc(F)cc3)CC2)c1C`: -5.53%; for `COC(=O)C1=CO[C@@H](O[C@@H]2O[C@H](CO)[C@@H](O)[C@H](O)[C@H]2O)C2C(CO)=CCC12` (stereo not given in full): -0.305%; for `Cc1ccc(CSc2ncccc2C(=O)O)cc1`: -19.5%.
Then `COc1ccc(CC(N)C(=O)N[C@H]2[C@@H](O)[C@H](n3cnc4c(N(C)C)ncnc43)O[C@@H]2CO)cc1` (stereo not given in full), with -0.358%.
The same measure for `Cc1ccc(S(=O)(=O)N2CCN(c3nc(-c4cccs4)nc4cccnc34)CC2)cc1`: -0.839%.
In the case of `CC(C)[C@@H](C)/C=C/[C@@H](C)[C@H]1CC[C@H]2/C(=C/C=C3\C[C@@H](O)CC[C@@H]3C)CCC[C@]12C`, the “activity change, negative = inhibition” value was -8.1%.
With `COc1ccc(-c2cc(C(=O)Nc3cc(C(F)(F)F)ccc3Cl)no2)cc1`, the “activity change, negative = inhibition” value was -1.6%.
Take `Cc1ccc(NC(=O)c2ncn(-c3ccccc3)n2)c(Cl)c1`: the “activity change, negative = inhibition” value is -6.83%.
Consider `Cc1ccc(S(=O)(=O)c2nnn3c2nc(NCc2ccc(F)cc2)c2sccc23)cc1C`, for which the “activity change, negative = inhibition” value was -6.1%.
Then `CO[C@H]1C[C@H](O[C@H]2[C@H](C)[C@@H](O[C@@H]3O[C@H](C)C[C@H](N(C)C)[C@H]3O)[C@@H](C)C[C@]3(CO3)C(=O)[C@H](C)[C@@H](O)[C@@H](C)[C@@H](C)OC(=O)[C@@H]2C)O[C@@H](C)[C@@H]1O`, with 10.5% [at 19.8 µM].
